Data: PubChem BioAssay (Tox21)
Records with an inconclusive call do not appear. Calls of active or inactive are those of the source. Calls follow the shape of the dose curve; as a rule, active = well fitted cell-killing curve with a large enough effect in the repeat runs; inconclusive = weak or mixed curves, or effect the other way; inactive = no such curve, though single readings can be large or run the other way.
% is scaled to controls: 0 for no effect and ±100 for the full control effect.

Experiment: qHTS assay to identify small molecule agonists of the estrogen receptor alpha (ER-alpha) signaling pathway in the presence of an antagonist - cell viability counter screen (AID 1259386);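 also: cells exposed to compounds for 22 h at 37 °C before the viability read; nearly all actives have a fitted effect of over 30% in size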
Settings: VM7Luc4E2 viability, CellTiter-Fluor fluorescence, 22 h; series mostly up to 92.4 µM
Description: National Center for Advancing Translational Sciences [NCATS]
NIH Chemical Genomics Center [NCGC]
U.S. Environmental Protection Agency [EPA]
National Institutes of Environmental Health Sciences [NIEHS]
National Toxicology Program [NTP]
U.S. Food and Drug Administration [FDA]
Estrogen receptor (ER), a member of nuclear hormone receptor plays an important role in development, metabolic homeostasis and reproduction. Two subtypes of ER, ER-alpha and ER-beta, have similar expression patterns with some uniqueness in both types. Endocrine disrupting chemicals (EDCs) and their interactions with steroid hormone receptors like ER causes disruption of normal endocrine function. Therefore, it is important to understand the effect of environmental chemicals in ER signaling pathway. For identifying ER agonists, VM7Luc4E2 cell line has been used in the current assay.
VM7Luc4E2 cell line (provided by Denison MS, University of California) endogenously expresses full-length ER-alpha and is stably transfected with a plasmid containing four estrogen responsive elements (ERE) upstream of a luciferase reporter gene. This current screening for measuring luciferase reporter gene activity using VM7Luc4E2 cells against Tox21 10K library collection is a confirmation study on agonist mode screening in presence of ER-antagonist (ICI-182,780) at 10.0nM final concentration. The cytotoxicity of the compounds was tested in parallel by measuring the cell viability using CellTiter-Fluor assay system (Promega, Madison, WI) in the same wells.
Tox21 Assay Protocol Summary:
VM7Luc4E2 cells were cultured in phenol red free assay medium containing 10% charcoal stripped FBS for 5 days prior to the assay. The cells were dispensed at 4,000 cells in 4uL of assay medium per well into white wall/solid-bottom 1536-well plates (Corning Life Sciences, Corning, NY) using a Multidrop Combi (Thermo Fisher Scientific Inc., Waltham, MA) dispenser. After the assay plates were incubated at 37C and 5% CO2 for 24hr, 1uL of 10.0nM (final concentration) ICI-182,780 or assay buffer was added using two separate tips of Flying Reagent Dispenser (FRD, Aurora Discovery, San Diego, CA). Then 23nL of compounds dissolved in DMSO at 15 concentrations and positive controls or DMSO only was transferred to the assay plates by a Pintool station (Wako, San Diego, CA). The assay plates were incubated at 37C and 5% CO2 for 22hr. After 21hr incubation at 37C, 1uL/well CellTiter-Fluor reagent (Promega Corporation, Madison, WI) was added to each well using FRD and after 1hr incubation at 37C and 5% CO2, the fluorescence signal was measured on ViewLux plate reader (PerkinElmer, Shelton, CT).
For Cc1c(Cl)cccc1Cl, the outcome was “inactive”. In the case of O=C(O)[C@H](O)c1ccccc1, the outcome is reported as “inactive”. With O=Cc1ccccc1Cl the outcome was “inactive”. With O=C1CCC(=O)N1Cl the outcome was “inactive”. For CC1CC(=O)CC(C)(C)C1 (stereo not given), the outcome was “inactive”. In the case of CN(C)CC/C=C1/c2ccccc2COc2ccc(CC(=O)O)cc21, the outcome is reported as “inactive”. For C=CCCCCCCCCC(=O)OCCCC, the outcome was “inactive”. With O=C(Cn1ccnc1[N+](=O)[O-])NCc1ccccc1 the outcome was “inactive”. In the case of CCCC(=O)OCCC(C)CCC=C(C)C (stereo not given), the outcome is reported as “inactive”. With O=NN(CCCl)C(=O)NC1CCCCC1 the outcome was “inactive”. In the case of CC(=O)CCC1=C(C)CCCC1(C)C, the outcome is reported as “inactive”. For Cc1cc(C)c(C(=O)O)c(C)c1, the outcome was “inactive”. For Cc1ncc([N+](=O)[O-])n1CC(C)O (stereo not given), the outcome was “inactive”. In the case of [O]=[Mo](=[O])=[O], the activity change, negative = cytotoxicity is reported as -0.317% [at 19 µM] (inactive). With C#CCN[C@@H]1CCc2ccccc21 the outcome was “inactive”. For COc1c2occc2c(OC)c2c(=O)cc(C)oc12, the outcome was “inactive”. For CCCCCCCCCCCCCCC(=O)NC(CO)CCCCCCCCCCCCCC (stereo not given), the outcome was “inactive”. In the case of CCCC(=O)OC/C=C(\C)CCC=C(C)C, the outcome is reported as “inactive”. For N#Cc1ccccc1O, the outcome was “inactive”. With COCCc1ccccn1 the outcome was “inactive”. In the case of C=C(C)[C@@H]1CC=C(C)CC1, the outcome is reported as “inactive”. For C=CCCCCCCCC, the outcome was “inactive”. For CN1CCOC(c2ccccc2)c2ccccc2C1 (stereo not given), the outcome was “inactive”. For Cc1cccc(Cl)c1, the outcome was “inactive”. For CC(=O)CCc1ccc(OC(C)=O)cc1, the outcome was “inactive”. In the case of CCC(=O)CC, the outcome is reported as “inactive”. In the case of O=C1OCCO1, the outcome is reported as “inactive”. For CC(C)OC(=O)CCC(=O)OC(C)C, the outcome was “inactive”. In the case of CN(C)CCCCl, the outcome is reported as “inactive”. In the case of CN1C[C@@H]2C[C@H]1CN2c1cc2c(cc1F)c(=O)c(C(=O)O)cn2C1CC1, the activity change, negative = cytotoxicity is reported as -0.242% [at 19 µM] (inactive). With Cc1cc(-c2ccccc2)nnc1NCCN1CCOCC1 the outcome was “inactive”. With CC(O)COC(C)(C)C (stereo not given) the outcome was “inactive”. In the case of CCCCCCCCCCCCCBr, the outcome is reported as “inactive”. In the case of Cc1ccc2c(c1)C(=O)c1ccccc1C2=O, the outcome is reported as “inactive”. With C/C(=C1\CCOC(=O)S1)N(C=O)Cc1cnc(C)nc1N the outcome was “inactive”. For N#CCC(=O)NN, the outcome was “inactive”. For CC(=O)OC1CCCCC1C(C)(C)C (stereo not given), the outcome was “inactive”. For COC(=O)CCCCC(=O)O, the outcome was “inactive”. With O=C1c2ccccc2C(=O)c2cc(Cl)ccc21 the activity change, negative = cytotoxicity was 1.35% [at 8.39 µM] (inactive). For CCCCCCCCCOC(=O)CCCCC(=O)OCCCCCCC, the outcome was “inactive”.
